Among the data in PubChem BioAssay are inhibition values, retold here.

The source made the active and inactive calls. How the calls were made is not given here. Where a SMILES comes first, the peptide text is derived from it. The star is where a group is joined. Boc = CC(C)(C)OC(=O)*

One assay concerns Botulinum neurotoxin type F light chain protease (Clostridium botulinum). The assay can be described thus: Clostridium botulinum type F light chain protease inhibitors, microsphere substrate cleavage, validation (AID 588459). The settings on record: multiplex microsphere protease substrate cleavage assay, flow cytometry; at 10 µM; stronger effect = higher value.
Consider `CC(=O)O[C@]1(C(C)=O)CC[C@H]2[C@@H]3C[C@H](C)C4=CC(=O)CC[C@]4(C)[C@H]3CC[C@@]21C`, for which the inhibition is 0.4% (inactive).
Regarding `CN(C)CCN(Cc1ccc(Cl)cc1)c1ccccn1`, the inhibition is -0.9% (inactive).
The same measure, in the same setting: the figure for `c1ccc(Nc2cccc3c(Nc4ccccc4)cccc23)cc1` is -3.6% (inactive).
Same read-out and setting: the figure for `COc1ccc(/C=C/C(=O)Nc2ccccc2C(=O)O)cc1OC` is 2.5% (inactive); for `Cc1cccc(N(C)C(=S)Oc2ccc3ccccc3c2)c1` it is -0.1% (inactive); for `COc1ccc(CCNC(=O)CC(c2ccccc2)c2cccc(C)c2O)cc1OC` (stereo not given) it is -0.9% (inactive).
As to `COc1ccc(OC)c(-c2oc3ccccc3c(=O)c2O)c1`, the inhibition was 0.6% (inactive).
With `Cn1c(=O)c2c(ncn2CC(O)CO)n(C)c1=O` (stereo not given), the inhibition is 2.3% (inactive).
The same measure, in the same setting: the result for `NCc1ccccc1COc1ccccc1` reads 2.3% (inactive).
As to `COc1ccc(NC(=O)C2CSC3c4ccccc4C(=O)N23)cc1` (stereo not given), the inhibition was -0.5% (inactive).
On the same count and under the same terms, the result for `Nc1ccn([C@@H]2O[C@H](CO)[C@@H](O)[C@@H]2O)c(=O)n1` reads -1.4% (inactive).
Regarding `COc1ccc(C(=O)[C@H]2[C@H]3C(=O)N(c4ccccc4)C(=O)[C@H]3C3C=CC=NN32)cc1` (stereo not given in full), the inhibition is 1.9% (inactive).
On the same count and under the same terms, the figure for `CC(=O)NC(CC(C)C)C(=O)NC(Cc1ccccc1)C(N)=O` (stereo not drawn) (Ac-Leu-Phe-NH2; configuration not given here) is 3.1% (inactive).
On the same count and under the same terms, the figure for `O=c1c(-c2ccccc2)c(O)c2cccc3c2n1CCC3` is 3.3% (inactive); for `O=Cc1ccc(N2CCCCC2)cc1` it is -0.8% (inactive).
Still for that read-out and setting: the figure for `CC(C)CCC1(CCNC(C)c2cccs2)CCOC(C)(C)C1` (stereo not given) is -3.5% (inactive); for `COc1ccc(C2NC(C(=O)O)Cc3c2[nH]c2ccccc32)cc1CN1CCN(c2ccc(F)cc2)CC1` (stereo not given) it is 8.8% (inactive).
With `COc1ccc(C(=O)Nc2cccc3cccnc23)cc1OC`, the inhibition is -2.2% (inactive).
Same read-out and setting: the figure for `Cc1ccc(CSCC(=O)NCCCN2CCOCC2)cc1` is 1.4% (inactive); for `O=C(CC1(O)C(=O)Nc2ccccc21)c1ccccc1O` (stereo not given) it is 0.6% (inactive); for `Oc1ccccc1OCCOc1ccccc1OCCOc1ccccc1O` it is 6.5% (inactive).
Same read-out and setting: the result for `C[C@]12CCC(=O)C=C1CC[C@@H]1[C@@H]2[C@@H](O)C[C@@]2(C)[C@H]1CC[C@]2(O)C(=O)CO` reads 2.1% (inactive); that for `CSc1ccc(CN2CCN(CCC(C)C)C(CCO)C2)cc1` (stereo not given), 2.2% (inactive).
Same read-out and setting: the figure for `COc1ccc2c(c1)[N+](C)(C)C(C)(C)C=C2C` is -0.4% (inactive); for `COc1cc2c(cc1OC)C1(CCCC1)CNC2c1cccc([N+](=O)[O-])c1` (stereo not given) it is 1% (inactive); for `Cc1ccc(C(=O)NC(=S)NCCCN2CCOCC2)cc1` it is 3.6% (inactive).
Take `Nc1nc2ccc(OC(F)(F)F)cc2s1`: the inhibition was 0.4% (inactive).
Same read-out and setting: the result for `OCC1CCN(Cc2cn(Cc3ccccc3)nc2-c2cc3ccccc3o2)CC1` reads -0.4% (inactive).
Same read-out and setting: the figure for `COc1cc(Cl)cc2c1Sc1ccccc1/C2=C/CCN(C)C` is -4.5% (inactive).
Same read-out and setting: the result for `C[C@@H]1C[C@H]2[C@@H]3CCC4=CC(=O)C=C[C@]4(C)[C@@]3(F)[C@@H](O)C[C@]2(C)[C@H]1C(=O)CO` reads 0.3% (inactive).
As to `CC(C)(C)OC(=O)N1CCCC1C(=O)NC(Cc1ccccc1)C(=O)O` (stereo not drawn) (Boc-Pro-Phe-OH; configuration not given here), the inhibition is -2.1% (inactive).
Same read-out and setting: the figure for `Cc1ccccc1C(=O)Nc1ccccc1C(=O)NCC(C)C` is -5.7% (inactive); for `C=CCC1(O)C(=O)N2C(=C1C(=O)N1CCOCC1)c1ccccc1CC2(C)C` (stereo not given) it is -1.7% (inactive); for `C=CCc1ccc(OCC(O)COc2ccc(CC=C)cc2OC)c(OC)c1` it is 5.2% (inactive).
On the same count and under the same terms, the result for `CC[C@]1(O)CC2CN(CCc3c([nH]c4ccccc34)[C@@](C(=O)OC)(c3cc4c(cc3OC)N(C=O)[C@H]3[C@@](O)(C(=O)OC)[C@H](OC(C)=O)[C@]5(CC)C=CCN6CC[C@]43[C@@H]65)C2)C1` (stereo not given in full) reads 1.5% (inactive); that for `C[C@]12CC[C@H]3[C@@H](CCC4=CC(=O)CC[C@@]43C)[C@@H]1CC[C@@H]2C(=O)CO`, 3.9% (inactive).
The same measure, in the same setting: the figure for `CCc1cccc(OC2OC(CO)C(O)C(O)C2NC(C)=O)c1` (stereo not given) is -0.7% (inactive); for `CC(C)CCOCC(=O)Nc1cccc(C(=O)O)c1` it is 2.9% (inactive).
Take `COCCn1c(SCCOc2ccccc2)nc2ccccc2c1=O`: the inhibition is 1.6% (inactive).
On the same count and under the same terms, the result for `O=C(Cc1ccccc1)NCC(=O)OCC(=O)c1ccccc1Cl` reads 1% (inactive).

In a further assay the target is Botulinum neurotoxin type A (Clostridium botulinum) (UniProt P0DPI0). The assay can be described thus: BoNT/A light chain protease inhibitors, biochemical, multiplex microsphere flow cytometry, validation set (AID 588460). The settings on record: at 10 µM, stronger effect = higher value.
Botulinum neurotoxin type A (Clostridium botulinum), sequence (P0DPI0 whole entry, looked up): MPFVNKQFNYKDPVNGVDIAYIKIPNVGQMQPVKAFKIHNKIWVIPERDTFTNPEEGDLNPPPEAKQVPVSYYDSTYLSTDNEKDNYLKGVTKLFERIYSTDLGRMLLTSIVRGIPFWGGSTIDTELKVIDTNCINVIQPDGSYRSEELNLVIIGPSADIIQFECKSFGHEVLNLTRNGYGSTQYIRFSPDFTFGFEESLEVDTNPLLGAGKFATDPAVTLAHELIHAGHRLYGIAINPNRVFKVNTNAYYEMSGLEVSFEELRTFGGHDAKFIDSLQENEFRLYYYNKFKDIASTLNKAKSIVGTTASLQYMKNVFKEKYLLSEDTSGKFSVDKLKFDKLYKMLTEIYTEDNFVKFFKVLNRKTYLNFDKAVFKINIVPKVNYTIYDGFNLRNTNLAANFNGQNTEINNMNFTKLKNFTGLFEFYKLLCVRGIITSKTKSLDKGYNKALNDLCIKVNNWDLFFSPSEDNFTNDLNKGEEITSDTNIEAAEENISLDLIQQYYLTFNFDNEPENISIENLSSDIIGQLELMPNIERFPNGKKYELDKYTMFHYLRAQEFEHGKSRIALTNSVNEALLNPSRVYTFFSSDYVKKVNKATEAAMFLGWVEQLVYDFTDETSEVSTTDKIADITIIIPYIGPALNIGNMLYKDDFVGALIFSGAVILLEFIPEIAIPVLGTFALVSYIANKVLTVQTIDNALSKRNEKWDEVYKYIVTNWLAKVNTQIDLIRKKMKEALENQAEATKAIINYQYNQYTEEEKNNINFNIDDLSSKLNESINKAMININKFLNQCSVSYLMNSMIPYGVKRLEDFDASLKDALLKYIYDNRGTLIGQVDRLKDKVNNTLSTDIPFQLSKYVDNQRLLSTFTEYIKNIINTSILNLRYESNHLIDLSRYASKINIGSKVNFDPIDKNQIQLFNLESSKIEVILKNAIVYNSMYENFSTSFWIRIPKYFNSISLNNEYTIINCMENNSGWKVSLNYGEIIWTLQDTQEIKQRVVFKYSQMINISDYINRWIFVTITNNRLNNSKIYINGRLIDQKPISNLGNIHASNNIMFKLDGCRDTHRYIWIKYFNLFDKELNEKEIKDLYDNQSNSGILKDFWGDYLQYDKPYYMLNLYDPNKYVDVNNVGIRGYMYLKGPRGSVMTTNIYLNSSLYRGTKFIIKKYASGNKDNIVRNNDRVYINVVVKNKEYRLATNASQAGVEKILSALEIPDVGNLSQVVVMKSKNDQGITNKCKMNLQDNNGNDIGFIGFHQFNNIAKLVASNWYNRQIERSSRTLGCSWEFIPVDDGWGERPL
On to `CC(=O)O[C@]1(C(C)=O)CC[C@H]2[C@@H]3C[C@H](C)C4=CC(=O)CC[C@]4(C)[C@H]3CC[C@@]21C`, for which the inhibition was -1.6% (inactive).
Regarding `CN(C)CCN(Cc1ccc(Cl)cc1)c1ccccn1`, the inhibition was 0.1% (inactive).
Regarding `c1ccc(Nc2cccc3c(Nc4ccccc4)cccc23)cc1`, the inhibition is -3% (inactive).
On the same count and under the same terms, the figure for `COc1ccc(/C=C/C(=O)Nc2ccccc2C(=O)O)cc1OC` is -0.9% (inactive).
Still for that read-out and setting: the figure for `Cc1cccc(N(C)C(=S)Oc2ccc3ccccc3c2)c1` is -0.6% (inactive); for `COc1ccc(CCNC(=O)CC(c2ccccc2)c2cccc(C)c2O)cc1OC` (stereo not given) it is -0.9% (inactive).
Same read-out and setting: the result for `COc1ccc(OC)c(-c2oc3ccccc3c(=O)c2O)c1` reads 1.3% (inactive).
In the case of `Cn1c(=O)c2c(ncn2CC(O)CO)n(C)c1=O` (stereo not given), the inhibition was 1% (inactive).
Still for that read-out and setting: the figure for `NCc1ccccc1COc1ccccc1` is 0.1% (inactive); for `COc1ccc(NC(=O)C2CSC3c4ccccc4C(=O)N23)cc1` (stereo not given) it is -0.2% (inactive); for `Nc1ccn([C@@H]2O[C@H](CO)[C@@H](O)[C@@H]2O)c(=O)n1` it is -0.7% (inactive).
Still for that read-out and setting: the figure for `COc1ccc(C(=O)[C@H]2[C@H]3C(=O)N(c4ccccc4)C(=O)[C@H]3C3C=CC=NN32)cc1` (stereo not given in full) is 4.7% (inactive); for `CC(=O)NC(CC(C)C)C(=O)NC(Cc1ccccc1)C(N)=O` (stereo not drawn) (Ac-Leu-Phe-NH2; configuration not given here) it is 0.2% (inactive); for `O=c1c(-c2ccccc2)c(O)c2cccc3c2n1CCC3` it is 0.8% (inactive).
Still for that read-out and setting: the result for `O=Cc1ccc(N2CCCCC2)cc1` reads -0.3% (inactive); that for `CC(C)CCC1(CCNC(C)c2cccs2)CCOC(C)(C)C1` (stereo not given), -0.9% (inactive).
Consider `COc1ccc(C2NC(C(=O)O)Cc3c2[nH]c2ccccc32)cc1CN1CCN(c2ccc(F)cc2)CC1` (stereo not given), for which the inhibition was 0.4% (inactive).
Same read-out and setting: the figure for `COc1ccc(C(=O)Nc2cccc3cccnc23)cc1OC` is -2.2% (inactive).
On to `Cc1ccc(CSCC(=O)NCCCN2CCOCC2)cc1`, for which the inhibition is -1.7% (inactive).
On the same count and under the same terms, the result for `O=C(CC1(O)C(=O)Nc2ccccc21)c1ccccc1O` (stereo not given) reads -0.8% (inactive).
On the same count and under the same terms, the figure for `Oc1ccccc1OCCOc1ccccc1OCCOc1ccccc1O` is 0.7% (inactive); for `C[C@]12CCC(=O)C=C1CC[C@@H]1[C@@H]2[C@@H](O)C[C@@]2(C)[C@H]1CC[C@]2(O)C(=O)CO` it is -1.4% (inactive); for `CSc1ccc(CN2CCN(CCC(C)C)C(CCO)C2)cc1` (stereo not given) it is 0.1% (inactive).
Still for that read-out and setting: the result for `COc1ccc2c(c1)[N+](C)(C)C(C)(C)C=C2C` reads 0.1% (inactive); that for `COc1cc2c(cc1OC)C1(CCCC1)CNC2c1cccc([N+](=O)[O-])c1` (stereo not given), 0.1% (inactive); that for `Cc1ccc(C(=O)NC(=S)NCCCN2CCOCC2)cc1`, -1.4% (inactive).
On to `Nc1nc2ccc(OC(F)(F)F)cc2s1`, for which the inhibition was -0.1% (inactive).
On to `OCC1CCN(Cc2cn(Cc3ccccc3)nc2-c2cc3ccccc3o2)CC1`, for which the inhibition was -0.7% (inactive).
Same read-out and setting: the result for `COc1cc(Cl)cc2c1Sc1ccccc1/C2=C/CCN(C)C` reads -1.1% (inactive); that for `C[C@@H]1C[C@H]2[C@@H]3CCC4=CC(=O)C=C[C@]4(C)[C@@]3(F)[C@@H](O)C[C@]2(C)[C@H]1C(=O)CO`, -1.7% (inactive).
Consider `CC(C)(C)OC(=O)N1CCCC1C(=O)NC(Cc1ccccc1)C(=O)O` (stereo not drawn) (Boc-Pro-Phe-OH; configuration not given here), for which the inhibition was -0.8% (inactive).
Turning to `Cc1ccccc1C(=O)Nc1ccccc1C(=O)NCC(C)C`, the inhibition is -0.4% (inactive).
Still for that read-out and setting: the result for `C=CCC1(O)C(=O)N2C(=C1C(=O)N1CCOCC1)c1ccccc1CC2(C)C` (stereo not given) reads -0.2% (inactive); that for `C=CCc1ccc(OCC(O)COc2ccc(CC=C)cc2OC)c(OC)c1`, -0.2% (inactive).
The same measure, in the same setting: the figure for `CC[C@]1(O)CC2CN(CCc3c([nH]c4ccccc34)[C@@](C(=O)OC)(c3cc4c(cc3OC)N(C=O)[C@H]3[C@@](O)(C(=O)OC)[C@H](OC(C)=O)[C@]5(CC)C=CCN6CC[C@]43[C@@H]65)C2)C1` (stereo not given in full) is 0% (inactive); for `C[C@]12CC[C@H]3[C@@H](CCC4=CC(=O)CC[C@@]43C)[C@@H]1CC[C@@H]2C(=O)CO` it is -2.4% (inactive).
Turning to `CCc1cccc(OC2OC(CO)C(O)C(O)C2NC(C)=O)c1` (stereo not given), the inhibition is -0.7% (inactive).
The same measure, in the same setting: the result for `CC(C)CCOCC(=O)Nc1cccc(C(=O)O)c1` reads 0% (inactive); that for `COCCn1c(SCCOc2ccccc2)nc2ccccc2c1=O`, -0.3% (inactive).
On the same count and under the same terms, the result for `O=C(Cc1ccccc1)NCC(=O)OCC(=O)c1ccccc1Cl` reads -2.5% (inactive).
